# The supplement of paper PMC8728848
# Shown is part of a subset that was picked to be rich in the strongest signals.
# What was measured:
# Assay in all cases: glycan array binding signal (z-score within array); higher = stronger binding
# Settings in all cases: glycan notation: IUPAC condensed, linker removed
# Fuc(a1-2)Gal = target: Fuc(a1-2)Gal
# Summary of the method: (§1)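 Glycan array binding is given as a within-array Z-score, which can be read as non-binding when negative. The arrays, 3228 of them, came from the Consortium for Functional Glycomics database and were retained only where the protein sequence was available. Z-scores were averaged across arrays of the same protein sequence at different concentrations or buffers and across linkers.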
# Fuc(a1-2)Gal(b1-3)GlcNAc = target: Fuc(a1-2)Gal(b1-3)GlcNAc
# Summary of the method: as §1
# Fuc(a1-2)[Gal(a1-3)]Gal = target: Fuc(a1-2)[Gal(a1-3)]Gal
# Summary of the method: as §1
# Gal(a1-3)Gal(b1-3)GlcNAc = target: Gal(a1-3)Gal(b1-3)GlcNAc
# Summary of the method: as §1
# Gal(a1-3)Gal(b1-4)Glc = target: Gal(a1-3)Gal(b1-4)Glc
# Summary of the method: as §1
# Gal(a1-6)Glc = target: Gal(a1-6)Glc
# Summary of the method: as §1
# Gal(b1-3)Gal(b1-4)GlcNAc = target: Gal(b1-3)Gal(b1-4)GlcNAc
# Summary of the method: as §1
# [1] = target: Gal(b1-3)GlcNAc(b1-3)Gal(b1-4)Glc
# Summary of the method: as §1
# [2] = target: Gal(b1-3)[Fuc(a1-4)]GlcNAc
# Summary of the method: as §1
# [3] = target: Gal(b1-4)GlcNAc(b1-3)[GlcNAc(b1-6)]Gal(b1-4)GlcNAc
# Summary of the method: as §1
# [4] = target: Gal(b1-4)GlcNAc(b1-6)[Gal(b1-3)]GalNAc
# Summary of the method: as §1
# Gal3S(b1-4)Glc = target: Gal3S(b1-4)Glc
# Summary of the method: as §1
# Gal6S(b1-4)Glc6S = target: Gal6S(b1-4)Glc6S
# Summary of the method: as §1
# Gal6S(b1-4)GlcNAc6S = target: Gal6S(b1-4)GlcNAc6S
# Summary of the method: as §1
# [5] = target: GalNAc(b1-3)Gal(a1-4)Gal(b1-4)GlcNAc
# Summary of the method: as §1
# [6] = target: GlcNAc(b1-2)Gal(b1-3)GalNAc
# Summary of the method: as §1
# [7] = target: GlcNAc(b1-4)Gal(b1-4)GlcNAc
# Summary of the method: as §1
# [8] = target: Man(a1-2)Man(a1-2)Man(a1-3)Man
# Summary of the method: as §1
# [9] = target: Man(a1-2)Man(a1-3)[Man(a1-2)Man(a1-6)]Man(a1-6)[Man(a1-2)Man(a1-2)Man(a1-3)]Man(b1-4)GlcNAc(b1-4)GlcNAc
# Summary of the method: as §1
# [10] = target: Neu5Ac(a2-3)Gal(b1-3)GalNAc
# Summary of the method: as §1
# [11] = target: Neu5Ac(a2-3)Gal(b1-4)GlcNAc(b1-2)Man(a1-3)[Neu5Ac(a2-6)Gal(b1-4)GlcNAc(b1-2)Man(a1-6)]Man(b1-4)GlcNAc(b1-4)GlcNAc
# Summary of the method: as §1
# [12] = target: Neu5Ac(a2-3)Gal(b1-4)GlcNAc(b1-6)[Gal(b1-3)]GalNAc
# Summary of the method: as §1
# Neu5Ac(a2-8)Neu5Ac = target: Neu5Ac(a2-8)Neu5Ac
# Summary of the method: as §1
# [13] = target: Neu5Ac9Ac(a2-6)Gal(b1-4)GlcNAc
# Summary of the method: as §1
# [14] = target: Neu5Gc(b2-6)Gal(b1-4)GlcNAc
# Summary of the method: as §1
binder,measurement,setting,value
"Langerin CRD (Homo sapiens), Q9UJ71 (protein) QVVSQGWKYFKGNFYYFSLIPKTWYSAEQFCVSRNSHLTSVTSESEQEFLYKTAGGLIYWIGLTKAGMEGDWSWVDDTPFNKVQSVRFWIPGEPNNAGNNEHCGNIKAPSLQAWNDAPCDKTFLFICKRPYVPSEPSAWSHPQFEK",glycan array binding signal (z-score),Fuc(a1-2)Gal,0.647
same,glycan array binding signal (z-score),Fuc(a1-2)Gal(b1-3)GlcNAc,0
same,glycan array binding signal (z-score),Fuc(a1-2)[Gal(a1-3)]Gal,4.04
same,glycan array binding signal (z-score),Gal(a1-3)Gal(b1-3)GlcNAc,-0.623
same,glycan array binding signal (z-score),Gal(a1-3)Gal(b1-4)Glc,-0.487
same,glycan array binding signal (z-score),Gal(a1-6)Glc,-0.427
same,glycan array binding signal (z-score),Gal(b1-3)Gal(b1-4)GlcNAc,-0.488
same,glycan array binding signal (z-score),[1],-0.48
same,glycan array binding signal (z-score),[2],-0.279
same,glycan array binding signal (z-score),[3],0.314
same,glycan array binding signal (z-score),[4],-0.489
same,glycan array binding signal (z-score),Gal3S(b1-4)Glc,-0.325
same,glycan array binding signal (z-score),Gal6S(b1-4)Glc6S,4.01
same,glycan array binding signal (z-score),Gal6S(b1-4)GlcNAc6S,6.72
same,glycan array binding signal (z-score),[5],-0.356
same,glycan array binding signal (z-score),[6],4.61
same,glycan array binding signal (z-score),[7],1.57
same,glycan array binding signal (z-score),[8],4.1
same,glycan array binding signal (z-score),[9],-0.352
same,glycan array binding signal (z-score),[10],-0.547
same,glycan array binding signal (z-score),[11],-0.647
same,glycan array binding signal (z-score),[12],-0.693
same,glycan array binding signal (z-score),Neu5Ac(a2-8)Neu5Ac,-0.544
same,glycan array binding signal (z-score),[13],-0.422
same,glycan array binding signal (z-score),[14],-0.263
